The nature of assay [1]: Nuclear factor erythroid 2-related factor 2/antioxidant responsive element (Nrf2/ARE) small molecule agonists: qHTS cell viability counter screen in human keratinocytes (AID 1919968; active means well fitted curve in the direction sought with a large enough effect in the repeat runs; an effect the other way counts as inactive or inconclusive; further: nearly all actives have a fitted effect of over 55% in size). The procedure, abridged:
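KeratinoSens HaCaT cells, 1,500/well, preincubated 5 h, then exposed to compounds in DMSO for 23 h at 37 C/5% CO2. Viability read as CellTiter-Fluor fluorescence after 1 h, in the same wells as the ARE-luciferase read.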
On the technique in general: Quantitative high-throughput screening tests each substance at several concentrations.

Assay [2] in a line: Nuclear factor erythroid 2-related factor 2/antioxidant responsive element (Nrf2/ARE) small molecule agonists: luciferase reporter gene qHTS assay in human keratinocytes (AID 1919969; further: nearly all actives have a fitted effect of over 35% in size; further: potency means the concentration at half of the fitted maximal effect). (Reporter assays use an easily measured gene product as a stand-in for the process of interest.)
Assay [3] deals with Gonadotropin-releasing hormone receptor (Homo sapiens) (UniProt P30968). The assay can be described thus: Human gonadotropin-releasing hormone receptor (GnRHR) small molecule agonists, calcium flux assay in GnRHR-HEK293 cells (AID 1920063). Further: nearly all actives have a fitted effect of over 35% in size. Put shortly: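 HEK293 cells stably expressing human GnRHR were dye-loaded for 1 h at 37 C. Compound was added in agonist mode and fluorescence (Ex/Em 480/540) recorded kinetically for 3 min. Fifteen concentrations, triplicates.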
Sequence of Gonadotropin-releasing hormone receptor (Homo sapiens) (P30968 whole entry, looked up): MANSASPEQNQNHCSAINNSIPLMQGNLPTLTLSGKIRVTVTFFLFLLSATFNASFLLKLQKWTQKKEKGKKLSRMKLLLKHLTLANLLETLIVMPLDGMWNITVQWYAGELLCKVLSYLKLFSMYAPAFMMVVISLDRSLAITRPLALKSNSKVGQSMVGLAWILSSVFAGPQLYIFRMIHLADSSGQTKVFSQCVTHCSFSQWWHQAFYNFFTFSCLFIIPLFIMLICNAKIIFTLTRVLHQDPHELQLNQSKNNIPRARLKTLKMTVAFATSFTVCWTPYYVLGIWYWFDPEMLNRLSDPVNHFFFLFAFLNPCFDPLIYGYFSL
(A change in cytosolic calcium serves as a functional read-out for many receptors and channels.)

The target of assay [4] is KiSS-1 receptor (Homo sapiens) (UniProt Q969F8). Kind of assay: Human kisspeptin (KISS1R) small molecule agonists, calcium flux assay in KISS1R-HEK293 cells (AID 1920064; active means well fitted curve in the direction sought with a large enough effect in the repeat runs; an effect the other way counts as inactive or inconclusive). Put shortly:
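HEK293 cells stably expressing human KISS1R were loaded with calcium dye for 1 h at 37 C, then given compound; fluorescence (Ex/Em 480/540) was read kinetically for 3 min. Fifteen concentrations, triplicate.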

Assay [5] is described as follows: G protein-coupled receptor (GPCR) small molecule agonists, calcium flux assay: HEK293 wild type cell line counter screen (AID 1920065). The procedure, abridged: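 Wild-type HEK293 cells plated 18 h, loaded with calcium dye 1 h at 37 C, then compounds added in agonist mode (ATP as positive control). Kinetic fluorescence Ex/Em 480/540 recorded 3 min at 1 sec intervals; 15 concentrations, triplicate.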

The nature of assay [6]: p53 small molecule agonists, cell-based qHTS assay with human liver microsomes: qHTS cell viability counter screen (AID 1963579). Further: nearly all actives have a fitted effect of over 45% in size. Put shortly: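 Tox21 library compounds, delivered from DMSO stocks, were tested on p53RE-bla cells together with 0.5 mg/mL human liver microsomes and 0.5 mg/mL NADPH (final) over 16 h at 37 C; CellTiter-Glo luminescence served as the cytotoxicity measure.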

The nature of assay [7]: p53 small molecule agonists, cell-based qHTS assay with rat liver microsomes: qHTS cell viability counter screen (AID 1963580). Further: nearly all actives have a fitted effect of over 45% in size. The procedure, abridged: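 Intracellular ATP, by CellTiter-Glo luminescence, defines viability. HCT-116 p53RE-bla cells, 4,000 per well, were compound-treated in the presence of rat liver microsomes and NADPH for 16 h at 37 C.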
A short description of assay [8]: cAMP Responsive Elements (CRE) small molecule agonists, cell-based qHTS assay (AID 1963590). The procedure, abridged:
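CRE-bla HEK 293T cells, 2,000/well in DMEM with 10% dialyzed FBS and 25 mM HEPES, pre-incubated 18 h at 37 C, then exposed to compound 3 h at 37 C. Beta-lactamase reporter read with LiveBLAzer B/G FRET substrate after 2 h at room temperature.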

A short description of assay [9]: cAMP Responsive Elements (CRE) small molecule antagonists, cell-based qHTS assay (AID 1963591; active means well fitted inhibition curve with a large enough effect in the signal ratio in the repeat runs, not every such curve was filed as active; the % refers to the signal ratio). Put shortly:
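CRE-bla HEK293T cells plated 18 h, then given compound plus NKH477 at 0.25 uM final for 3 h at 37C. Beta-lactamase reporter read with LiveBLAzer B/G FRET substrate after 2 h at room temperature.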

For assay [10], the target named is D(2) dopamine receptor (Homo sapiens) (UniProt P14416). The assay can be described thus: Dopamine D2 receptor (DRD2) small molecule antagonists, cell-based qHTS assay (AID 1963595; active means well fitted inhibition curve with a large enough effect in the signal ratio in the repeat runs, with a control signal flat; the % refers to the signal ratio). The procedure, abridged:
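HEK293 cells stably expressing DRD2, preincubated with 0.1 mM Ro20-1724 and compounds 10 min, were stimulated with 200 nM NKH477 plus 12 nM quinpirole for 30 min at room temperature; cAMP measured by HTRF (665/620 nm).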

Assay [11] is described as follows: p53 small molecule agonists, cell-based qHTS assay: qHTS cell viability counter screen (AID 1963581). Further: nearly all actives have a fitted effect of over 45% in size. The procedure, abridged: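 p53RE-bla HCT-116 cells, compounds added 5 h after plating and incubated 16 h at 37 C. Cytotoxicity measured in the same wells as intracellular ATP by CellTiter-Glo luminescence after 30 min at room temperature.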
Assay [12] in a line: p53 small molecule agonists, cell-based qHTS assay with human liver microsomes (AID 1963577).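 Further: p53 response element beta-lactamase reporter cells with liver microsomes plus NADPH.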 The procedure, abridged: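 Metabolically competent format: test substances, human liver microsomes and NADPH (both 0.5 mg/mL final) incubated with p53RE-bla cells 16 h at 37 C. Beta-lactamase reporter signal then quantified by fluorescence.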
The nature of assay [13]: p53 small molecule agonists, cell-based qHTS assay (AID 1963582; active means well fitted activation curve with a large enough effect in the signal ratio in the repeat runs, not every such curve was filed as active; the % refers to the signal ratio). Put shortly: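 p53RE-bla reporter cells, compounds added in DMSO after 5 h plating, incubated 16 h at 37 C. Beta-lactamase read via 2 h room-temperature LiveBLAzer B/G FRET substrate, fluorescence intensity.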
Assay [14] has as its target 5-hydroxytryptamine receptor 2A (Homo sapiens) (UniProt P28223). Kind of assay: 5-hydroxytryptamine receptor 2A (HTR2A) small molecule antagonists, cell-based qHTS assay (AID 1963586). Further: nearly all actives have a fitted effect of over 45% in size. Put shortly:
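Antagonist-mode intracellular calcium assay: DOI (4 nM) added after 5 min compound pre-incubation at room temperature to dye-loaded HTR2A-CHO cells. Fluorescence followed for 3 min, sampled every second.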

For assay [15] the target is unchanged. Kind of assay: 5-hydroxytryptamine receptor 2A (HTR2A) small molecule agonists, cell-based qHTS assay (AID 1963587). Further: nearly all actives have a fitted effect of over 30% in size. Further: potency means the concentration at half of the fitted maximal effect. The procedure, abridged:
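Kinetic calcium-flux fluorescence (2 min, 1 sec intervals) after compound addition in agonist mode. HTR2A-CHO cells were cultured 18 h, then dye-loaded 1 h at 37 C.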

In assay [16] the target is Muscarinic acetylcholine receptor M1 (Homo sapiens) (UniProt P11229). The assay can be described thus: Cholinergic receptor muscarinic 1 (CHRM1) small molecule antagonists, cell-based qHTS assay (AID 1963588). Further: nearly all actives have a fitted effect of over 40% in size. The procedure, abridged:
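CHRM1-CHO calcium-flux assay, antagonist mode. Cells were seeded 18 h, dye-loaded 1 h at 37 C and given compound for 5 min at RT, then acetylcholine was added at 50nM. FDSS fluorescence was read 3 min; 15 concentrations, three runs.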

Assay [17] shares this target. Kind of assay: Cholinergic receptor muscarinic 1 (CHRM1) small molecule agonists, cell-based qHTS assay (AID 1963589). Further: nearly all actives have a fitted effect of over 35% in size. Put shortly:
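CHO cells stably expressing human CHRM1 were loaded with calcium dye for 1 h at 37 C, then compound was added in agonist mode. Intracellular calcium fluorescence was followed kinetically at 1 s intervals. Fifteen concentrations were tested in three independent runs.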

The target of assay [18] is Beta-2 adrenergic receptor (Homo sapiens) (UniProt P07550). The assay can be described thus: Adrenergic beta2 receptor (ADRB2) small molecule antagonists, cell-based qHTS assay (AID 1963592). Further: series mostly up to about 92 µM; nearly all actives have a fitted effect of over 50% in size. The procedure, abridged:
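Cells (CHO, stable ADRB2 overexpression) incubated 18-20hr at 37C; compounds added from DMSO; agonist mix (1nM isoproterenol, 100uM IBMX, 25uM Ro-20-1724) added; 0.5hr RT; d2-cAMP and anti-cAMP-cryptate added; 1hr RT; 665/615 nm read.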

The target is the same in assay [19]. The assay can be described thus: Adrenergic beta2 receptor (ADRB2) small molecule agonists, cell-based qHTS assay (AID 1963593).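 Further: CHO cells stably overexpressing human ADRB2.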 The procedure, abridged:
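CHO cells stably over-expressing ADRB2 were plated overnight at 37C, then dosed with compounds plus a stimulation mix containing 100uM IBMX and 25uM Ro-20-1724 for 0.5hr at room temperature. cAMP was measured by HTRF competition, 1hr.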

In assay [20] the target is D(2) dopamine receptor (Homo sapiens) (UniProt P14416). Kind of assay: Dopamine D2 receptor (DRD2) small molecule agonists, cell-based qHTS assay (AID 1963594). Further: nearly all actives have a fitted effect of over 35% in size. Put shortly:
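cAMP accumulation in DRD2-HEK293 cells measured by HTRF after 1 h detection; compounds added 10 min before NKH477 (200nM […]) forskolin-analogue stimulation, 30 min at room temperature, with Ro20-1724 present at 0.1 mM final.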

Each structure is given as a SMILES string. Inconclusive results are not listed. Active and inactive are the calls of the source. Unless noted, the call rests on the fitted dose curve.

Sequence of Beta-2 adrenergic receptor (Homo sapiens) (P07550 whole entry, looked up): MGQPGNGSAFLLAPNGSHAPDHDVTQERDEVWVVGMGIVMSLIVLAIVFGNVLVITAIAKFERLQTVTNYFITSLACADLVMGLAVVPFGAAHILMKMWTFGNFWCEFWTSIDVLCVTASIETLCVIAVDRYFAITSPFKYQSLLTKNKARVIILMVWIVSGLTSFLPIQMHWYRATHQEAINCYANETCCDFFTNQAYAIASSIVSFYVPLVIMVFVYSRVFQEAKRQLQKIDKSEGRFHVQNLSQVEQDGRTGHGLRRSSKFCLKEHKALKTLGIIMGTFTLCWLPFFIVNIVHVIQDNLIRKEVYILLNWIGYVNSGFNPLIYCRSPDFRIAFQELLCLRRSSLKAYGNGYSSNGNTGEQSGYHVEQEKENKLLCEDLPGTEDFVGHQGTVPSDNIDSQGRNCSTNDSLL
Sequence of KiSS-1 receptor (Homo sapiens) (Q969F8 whole entry, looked up): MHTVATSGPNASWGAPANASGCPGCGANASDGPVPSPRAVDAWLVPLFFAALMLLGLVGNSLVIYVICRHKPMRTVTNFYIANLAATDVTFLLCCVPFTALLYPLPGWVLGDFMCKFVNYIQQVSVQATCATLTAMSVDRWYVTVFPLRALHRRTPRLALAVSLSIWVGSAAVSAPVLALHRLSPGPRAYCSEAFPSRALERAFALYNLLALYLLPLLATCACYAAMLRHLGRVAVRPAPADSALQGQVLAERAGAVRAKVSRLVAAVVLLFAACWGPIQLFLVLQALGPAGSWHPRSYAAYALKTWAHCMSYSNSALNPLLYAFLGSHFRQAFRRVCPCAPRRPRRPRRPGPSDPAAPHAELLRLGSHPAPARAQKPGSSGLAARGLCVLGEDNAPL
Sequence of D(2) dopamine receptor (Homo sapiens) (P14416 whole entry, looked up): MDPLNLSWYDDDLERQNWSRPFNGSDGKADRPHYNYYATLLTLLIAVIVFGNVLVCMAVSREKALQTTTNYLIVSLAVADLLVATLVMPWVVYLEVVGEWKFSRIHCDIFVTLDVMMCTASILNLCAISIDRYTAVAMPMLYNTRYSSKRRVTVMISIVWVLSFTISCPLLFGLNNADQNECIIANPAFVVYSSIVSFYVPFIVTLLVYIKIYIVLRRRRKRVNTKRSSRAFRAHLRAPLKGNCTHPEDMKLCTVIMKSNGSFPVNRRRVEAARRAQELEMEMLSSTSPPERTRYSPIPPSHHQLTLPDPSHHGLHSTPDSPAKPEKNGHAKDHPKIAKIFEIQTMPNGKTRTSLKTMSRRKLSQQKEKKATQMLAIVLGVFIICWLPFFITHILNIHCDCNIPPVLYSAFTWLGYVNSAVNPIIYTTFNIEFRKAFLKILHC
Sequence of 5-hydroxytryptamine receptor 2A (Homo sapiens) (P28223 whole entry, looked up): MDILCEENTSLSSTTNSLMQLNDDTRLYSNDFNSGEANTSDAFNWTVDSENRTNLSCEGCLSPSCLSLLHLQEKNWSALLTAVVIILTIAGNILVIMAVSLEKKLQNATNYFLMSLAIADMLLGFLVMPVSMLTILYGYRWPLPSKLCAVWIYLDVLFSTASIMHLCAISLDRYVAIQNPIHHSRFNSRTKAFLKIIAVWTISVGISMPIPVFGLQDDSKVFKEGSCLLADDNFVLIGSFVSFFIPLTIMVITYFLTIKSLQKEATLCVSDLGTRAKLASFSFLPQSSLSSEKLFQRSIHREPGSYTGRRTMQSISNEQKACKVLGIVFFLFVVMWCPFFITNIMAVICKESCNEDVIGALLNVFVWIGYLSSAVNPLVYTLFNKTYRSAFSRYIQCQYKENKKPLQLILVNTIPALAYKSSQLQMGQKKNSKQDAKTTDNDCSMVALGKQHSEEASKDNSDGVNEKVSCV
Sequence of Muscarinic acetylcholine receptor M1 (Homo sapiens) (P11229 whole entry, looked up): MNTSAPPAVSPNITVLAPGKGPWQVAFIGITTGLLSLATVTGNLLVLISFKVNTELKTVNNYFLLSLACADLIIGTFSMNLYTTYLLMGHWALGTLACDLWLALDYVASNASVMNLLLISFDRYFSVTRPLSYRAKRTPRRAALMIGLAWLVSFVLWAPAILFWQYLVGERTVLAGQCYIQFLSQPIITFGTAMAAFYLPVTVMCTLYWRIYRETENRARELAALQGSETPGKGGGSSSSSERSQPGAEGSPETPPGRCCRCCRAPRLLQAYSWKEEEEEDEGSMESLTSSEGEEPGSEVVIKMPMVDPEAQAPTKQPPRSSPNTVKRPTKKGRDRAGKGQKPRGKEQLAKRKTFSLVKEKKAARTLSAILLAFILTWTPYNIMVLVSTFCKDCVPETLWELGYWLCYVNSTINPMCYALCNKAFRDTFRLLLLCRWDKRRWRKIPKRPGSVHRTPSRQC

Regarding `CCN[C@@H](C)Cc1cccc(C(F)(F)F)c1`, the Potency result in assay [1], in assay [2], in assay [3], in [4], in assay [5] and in assay [6] was “inactive” in each case. The Potency result in [7], in [8], in assay [9] and in [10] was “inactive” each time.
Take `CCN[C@H](C)Cc1cccc(C(F)(F)F)c1`: the Potency result in assay [1], in assay [2], in assay [3], in [4], in [5] and in [7] was “inactive” in each case. Besides, the Potency entry in assay [11], in assay [8] and in assay [9] was “inactive” in each case.
As for `N[C@@H]1C[C@H]1c1ccccc1`, the Potency result in assay [1], in assay [2], in assay [3], in [4], in assay [12] and in assay [6] was “inactive” in each case. For the same compound, the Potency entry in assay [7], in assay [11], in assay [13], in [14], in [16] and in [17] was “inactive” in each case. Moreover, the Potency result in [8], in assay [18], in assay [19], in assay [20] and in assay [10] was “inactive” throughout. Moreover, the Potency in assay [15] is 8.49 µM (active).
With `CCOC(=O)CCl`, the Potency result in [1], in assay [2], in assay [3], in [4], in assay [5] and in assay [7] was “inactive” throughout. Further, the Potency result in [11], in assay [14], in assay [15], in [17], in assay [8] and in assay [18] was “inactive” in each case. Also, the Potency entry in assay [20] and in assay [10] was “inactive” in each case.
As for `CC1CN1P(=O)(N1CC1C)N1CC1C` (configuration not stated), the Potency entry in assay [1], in assay [2], in assay [3], in assay [4], in assay [5] and in assay [6] was “inactive” throughout. The Potency entry in assay [7], in [14], in [15], in assay [16], in assay [17] and in [8] was “inactive” throughout. Further, the Potency result in [18], in assay [20] and in [10] was “inactive” each time.
On to `CCOP(=S)(OCC)SC(CCl)N1C(=O)c2ccccc2C1=O` (configuration not stated), for which the Potency entry in assay [1], in assay [3], in assay [4], in assay [5], in [6] and in assay [7] was “inactive” throughout. Moreover, the Potency entry in [15], in assay [17], in assay [20] and in assay [10] was “inactive” each time. The Potency in assay [2] is 30.6 µM (active).
Consider `Cc1cccc(OP(=O)(Oc2cccc(C)c2)Oc2cccc(C)c2)c1`, for which the Potency entry in [1], in assay [2], in [3], in assay [4], in assay [5] and in assay [6] was “inactive” throughout. Also, the Potency result in assay [14], in assay [15], in assay [16], in assay [17], in assay [8] and in assay [9] was “inactive” throughout. The Potency entry in assay [18], in assay [20] and in assay [10] was “inactive” each time.
For the compound `O=C(Oc1ccc(Br)cc1)N1CCN2CCC1CC2`, the Potency result in assay [1], in assay [2], in [3], in assay [4], in assay [5] and in assay [6] was “inactive” each time. In addition, the Potency entry in assay [11], in [13], in assay [14], in assay [15], in [17] and in [8] was “inactive” in each case. The Potency result in assay [9], in [18] and in [10] was “inactive” in each case.

These data come from PubChem BioAssay (Tox21).
